Compounds with a hit are over-represented: about 19% of the library has one in this group of screens.
IL-1B inflam inh: inhibitors of inflammasome signaling (IL-1 beta secretion) | THP-1 LPS/ATP IL-1B secretion, AlphaLISA, 16 h; hits give low values | activity change, % at 57.5 µM | 4.7% of 360,000 active; in the data active means activity change below about -50%; inconclusive means mostly about -30% to -49%
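Secreted IL-1B measured by AlphaLISA bead assay after 16 h compound exposure of THP-1 cells; compounds (final up to 57.5 uM) added 1 h before LPS (250 ng/mL) and ATP (1.25 mM) stimulation; lower signal means less secretion.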
HT1080 IDH1KD tx: kills HT-1080 cells with IDH1 knockdown; HT-1080 IDH1 knockdown viability, ATP luminescence, 48 h; Potency, µM (top dose mostly 46.1 µM), for inactives: at the top dose activity, negative = toxicity, actives largely listed as cytotoxic; 2% of 360,000 active; AID 686971;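 further: potency means the concentration at half of the fitted maximal effect; 0% = DMSO wells and -100% = cell-free medium wells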
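In this qHTS, HT-1080 cells depleted of IDH1 are exposed for 48 h at 37 °C to compound titrations. Toxicity is scored from CellTiter-Glo luminescence, with DMSO as full viability and medium alone as none.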
DT40 TDP1 no CPT: qHTS for Inhibitors of human tyrosyl-DNA phosphodiesterase 1 (TDP1): qHTS in cells in absence of CPT | Potency, µM (top dose mostly 46.2 µM), without a hit: top-dose activity change, negative = growth inhibition, hits mostly inhibitors | DT40 Tdp1-/- hTDP1 cells, no CPT, ATP luminescence, 48 h | 15% of 420,000 active; further: potency means the concentration at half of the fitted maximal effect; nearly all actives have a fitted effect of over 55% in size
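DT40 Tdp1-/-;hTDP1 cells, no CPT (DMSO vehicle only), 400 cells/well; compounds pin-transferred; ≥48 hr, 37 °C; CellTiter-Glo 30 min RT dark, luminescence read.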
TDP1 cell CPT: DT40-hTDP1 cell growth loss with CPT. chicken DT40 Tdp1-/-;hTDP1 cells + 20 nM CPT, ATP luminescence, 48 h. Potency, µM (doses to about 46.2 µM), for the others: top-dose activity change, negative = growth inhibition, hits mostly inhibitors. 12% of 420,000 active; further: potency means the concentration at half of the fitted maximal effect; nearly all actives have a fitted effect of over 55% in size
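Chicken DT40 Tdp1-/- cells stably complemented with human TDP1 were seeded at 400 cells/well in medium containing 20 nM camptothecin, exposed to pin-transferred compounds, and grown at 37 °C for at least 48 hr. Viability was read as ATP luminescence.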
uPA generation: blocks generation of uPA at the cell surface. cell surface uPA generation assay, qHTS. Potency, µM (doses to about 38.3 µM), for inactives: at the highest dose activity change, negative = inhibition, hits mostly inhibitors. 0.31% of 330,000 active; active means well fitted inhibition curve with a large enough effect; inconclusive means small, poorly fitted or top-dose-only effect; inactive means no such curve, though single readings can be large or run the other way; tested in mouse RAW 264.7 cells; further: potency means the concentration at half of the fitted maximal effect; nearly all actives have a fitted effect of over 55% in size
HT1080-NT tox: kills 2HG-producing HT-1080-NT fibrosarcoma cells | HT-1080-NT fibrosarcoma viability, CellTiter-Glo ATP luminescence, 48 h | Potency, µM (titrated, usually from 46.1 µM), inactives show at the top dose activity, negative = less viability, actives largely listed as cytotoxic | 1.6% of 360,000 active;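 further: NT is the 2HG producing partner of a matched IDH1 knockdown line; potency means the concentration at half of the fitted maximal effect; 0% = DMSO-treated cells and -100% = media-only wells without cells; nearly all actives have a fitted effect of over 55% in size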
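Viability by CellTiter-Glo luminescence after 48 h compound exposure at 37C of HT-1080-NT cells (750/well, RPMI, 5% FBS). % activity scaled between DMSO wells and medium-only wells, then curve-fitted and categorized by curve class.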
The depositor's hits bear a star; ? = inconclusive; · = no result shown; [ ] = dose if it differs, or a comment. Unless noted, the call rests on the fitted dose curve; in most records, active means well fitted curve in the direction sought with a large enough effect; inconclusive means small, poorly fitted or top-dose-only effect, or another doubt; inactive means no such curve, though single readings can be large; an effect the other way counts as inactive or inconclusive. Unless noted, on the % scale 0 is the no-effect control and ±100 the full control effect.

SMILES	IL-1B inflam inh	HT1080 IDH1KD tx	DT40 TDP1 no CPT	TDP1 cell CPT	uPA generation	HT1080-NT tox
O=C(OCC(O)CO)c1ccccc1Nc1ccnc2cc(Cl)ccc12 (configuration not stated)	-82.8*	-19.6%	?	?	9.2%	-15.3%
COc1ccc(S(=O)(=O)N2CCCCCC2)cc1N(C)S(=O)(=O)c1ccccc1	-3.6	-1.4%	23.1µM*	?	-5.4%	7.0%
COc1ccc(-c2coc3c(C(=O)NCc4cccs4)cccc23)c(C)c1	-52.6*	?	18.4µM*	23.1µM*	·	?
CCCN(C(=O)Cn1nc(Cc2cccnc2)c2ccccc2c1=O)c1ccc(C(C)C)cc1	·	·	25.9µM*	23.1µM*	·	·
Cc1c(Cl)cccc1-n1c(SCC(=O)NCc2ccccc2Cl)nnc1-c1ccncc1	-8.8	-28.3%	?	14.1µM*	·	-8.4%
COCCNC(=O)CSc1nc(-c2ccccc2)[nH]c1-c1ccc(OC)cc1	·	·	?	-22.4%	·	·
CCCc1nn(C)c2c(=O)[nH]c(-c3cc(S(=O)(=O)Nc4ccc(NC(C)=O)cc4)ccc3OCC)nc12	?	-8.4%	?	10.3µM*	1.1%	-6.9%
Cc1cc(C)c2c(N)c(C(=O)Nc3ccc([N+](=O)[O-])cc3)sc2n1	-10.9	0.4%	17.6%	-0.2%	-2.4%	1.9%
CCCCNC(=O)C[C@@H]1C[C@@]2(C(=O)OCC)CCCC=C2N(Cc2ccco2)C1=O	0.0	14.3%	?	?	·	11.3%
CCOc1ccc(NC(=O)C2CCCN(S(=O)(=O)c3ccc(Br)s3)C2)cc1 (configuration not stated)	·	·	-29.6%	-15.0%	·	·
COc1ccccc1/C=C/[C@@H]1C[C@H]2CN(Cc3cccc(Cl)c3)C(=O)[C@]23CCCN13	0.0	-16.9%	20.6µM*	10.3µM*	5.6%	-11.8%
Cn1c(=O)n(C)c2cc(NS(=O)(=O)c3ccc4c(c3)CCCC4)ccc21	-18.5	?	?	17.8µM*	·	?
Cc1cccc(Cn2c(=O)n(CCc3ccccc3)c(=O)c3c(C)c(C)sc32)c1	·	·	?	20.6µM*	·	·
O=C(NC1CCCC1)c1ccc(CSc2nc3cccnc3n2Cc2cccc(F)c2)cc1	·	·	14.6µM*	?	·	·
Cc1ccc2c(C)c(C(=O)N3CCC(O)(c4ccccc4)CC3)oc2c1C	22.1	-24.2%	?	-28.0%	2.9%	-14.0%
O=c1cc(-c2cccc(O)c2)oc2cccc(O)c12	·	·	-5.3%	6.2%	·	·
CCNc1nc(NCC)nc(-n2cc(C(=O)c3cc(Cl)ccc3O)cn2)n1	·	·	10µM*	?	·	·
Cc1ccc(NC(=O)COC(=O)C2=NNC(=O)CC2)c(Br)c1	-20.8	2.3%	10.4%	-9.5%	-9.8%	-8.8%[9.24 µM]
Cc1ccc(C(c2sc3nc(-c4ccco4)nn3c2O)N2CCCCC2)cc1 (configuration not stated)	·	·	-2.6%	4.7%	·	·
Cc1ccc(-n2nc3c(=O)n(CC(=O)NCCc4ccccc4C)nc(C)c3c2C)cc1	-10.1	-3.9%	?	?	-1.7%	-8.3%
CC(=O)c1cccc(-c2ccnc3c2CC(C(=O)Nc2cccc(NS(C)(=O)=O)c2)O3)c1 (configuration not stated)	-9.6	18.4µM*	9.2µM*	14.6µM*	·	?
O=C(C1CCCCC1)N(CCN1CCN(c2ccccc2CO)CC1)c1ccccn1	·	·	10.3µM*	?	·	·
CCn1c2ccccc2c(=O)c2ccccc21	-13.7	-15.7%	-15.2%	?	-6.2%	10.1%
Cc1ccccc1-c1cccc([C@@H]2C[C@H]3C(CN2)CON3C)c1 (some centres not stated)	15.0	0.3%	-29.6%	?	-3.1%	2.3%
Cc1ccc(-c2nnc3ccccc3c2C(=O)Nc2cccc(Cl)c2)cc1	·	·	-8.5%	2.0%	·	·
SMILES	IL-1B inflam inh	HT1080 IDH1KD tx	DT40 TDP1 no CPT	TDP1 cell CPT	uPA generation	HT1080-NT tox
O=c1cc(-c2ccccc2[N+](=O)[O-])oc2ccccc12	42.8	11.6µM*	23.1µM*	16.4µM*	-13.9%	?
c1ccc(-c2nc3ccccc3[nH]2)nc1	-8.6	-20.6%	16.4µM*	?	1.6%	-10.9%
COCCCN(C(=O)c1ccco1)c1nc(-c2ccc(OC)cc2)cs1	-15.8	-21.3%	20.6µM*	16.4µM*	-6.2%	-11.1%
CC(C)(C)C(=O)Nc1c2c(nn1-c1ccccc1)CSC2	9.0	1.4%	23.1µM*	?	-0.9%	-4.6%
O=[N+]([O-])c1ccc(O)c(/C=N/NC(=S)Nc2ccc(Cl)cc2Cl)c1	118.8	23.1µM*	20.6µM*	16.4µM*	3.4%	?
Cc1cc(Cl)ccc1NC(=S)NCc1ccc(Cl)cc1	-1.6	8.8%	23.1µM*	?	5.0%	0.5%
O=C(Nc1ccc(F)cc1)N(Cc1ccco1)Cc1cc2cc3c(cc2[nH]c1=O)OCO3	?	-5.1%	23.1µM*	?	-6.8%	-18.5%
O=C(NCc1cccc(Cl)c1)c1ccc(-n2ccnc2)c2ccoc12	-23.7	2.1%	?	?	·	0.7%
CC(=O)OC1CC2(C)/C(=N\O)CCC2C2CCc3cc(O)ccc3C12 (configuration not stated)	60.8	-0.4%	3.2%	-9.4%	-8.3%	-2.3%
COc1ccc(Cn2cc(CN3CC(N(C)C)CS3(=O)=O)nn2)cc1 (configuration not stated)	-1.4	8.1%	-0.3%	-8.8%	·	-1.3%
Nc1cc(N)nc(SCCOc2ccccc2)n1	-0.5	13.8%	-28.3%	?	-6.5%	-0.1%
CCN1CCN(C(=S)Nc2cc(S(=O)(=O)N(CC)CC)ccc2C)CC1	23.4	-2.0%	?	?	-10.3%	10.1%
Cc1ccc(-c2nnc(-c3ccc4ccccc4c3)o2)cc1	-9.5	9.2µM*	?	?	-6.1%	?
Cc1ccc(CNC(=O)CNC(=O)c2ccc(Br)o2)cc1	74.7	0.3%	1.9%	-17.3%	3.2%	-0.2%
Cc1c(C(=O)NCC2(N3CCOCC3)CCCCC2)cnn1-c1nccc(-c2ccccc2F)n1	·	·	?	-7.8%[9.04 µM]	·	·

Source: PubChem
